Bioassay records (PubChem BioAssay)
PI5P4Ka inh: qHTS for Inhibitors of phosphatidylinositol 5-phosphate 4-kinase (PI5P4K); PI5P4Kalpha enzyme, ADP-Glo luminescence, 60 min; hits give low values; actives 1.2% (n = 330,000); max response, %; active = max response of -50% or lower; inconclusive = between -30% and -50%; inactive = -30% or higher; note: value at the top dose of about 77 µM; % is set by controls: 0 for no effect and ±100 for the full control effect
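Quantitative HTS of the MLSMR library against PI5P4Kalpha with substrate. ATP added last at 5 microM final; room temperature, 60 minutes. Remaining ATP depleted, ADP converted and read as luminescence.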
BAZ2B inh: qHTS Assay for Inhibitors of BAZ2B; Bromodomain adjacent to zinc finger domain protein 2B (Homo sapiens), Q9UIF8; AlphaScreen BAZ2B-H3K14Ac peptide displacement; Potency, µM (highest dose often 114 µM), for inactives: top-dose activity change, negative = inhibition, hits mostly inhibitors; actives 4.4% (n = 360,000); AID 504333, 2011; note: potency is the fitted concentration of half-maximal effect; % is set by controls: 0 for no effect and ±100 for the full control effect; nearly all actives have a fitted effect of over 60% in size
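Complex of BAZ2B and biotin-H3K14Ac (50 nM apiece) forms over 30 min at RT, then faces library compounds up to 110 uM for another 30 min; AlphaScreen beads added, 20 min dark incubation, luminescence read.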
JMJD2A Tudor inh: qHTS Assay for Inhibitors of JMJD2A-Tudor Domain; Lysine-specific demethylase 4A (Homo sapiens), O75164; AlphaScreen JMJD2A-Tudor / H3K4me3 peptide binding; Potency, µM (doses to about 114 µM), for the others: at the highest dose activity change, negative = inhibition, hits mostly inhibitors; actives 4.4% (n = 390,000); AID 504339, 2011; note: potency is the fitted concentration of half-maximal effect; % is set by controls: 0 for no effect and ±100 for the full control effect; nearly all actives have a fitted effect of over 50% in size
G9a inh: qHTS Assay for Inhibitors of Histone Lysine Methyltransferase G9a; Histone-lysine N-methyltransferase EHMT2 (Homo sapiens), Q96KQ7; G9a H3K9 monomethylation, AlphaScreen, 2 h; Potency, µM (doses to about 102 µM), for inactives: top-dose activity, negative = inhibition, most hits filed as inhibitors; actives 8.8% (n = 350,000); note: potency is the fitted concentration of half-maximal effect; % is set by controls: 0 for no effect and ±100 for the full control effect; nearly all actives have a fitted effect of over 75% in size
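Using a bead-based AlphaScreen, monomethylated H3K9 product from 2 h room-temperature reactions (G9a 20 nM, peptide 500 nM, SAM 20 uM) was detected with 0.5 ug/mL rabbit anti-H3K9me1 antibody.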
PLK1 PBD block: qHTS for Inhibitors of PLK1-PDB (polo-like kinase 1 - polo-box domain): Primary Screen | Serine/threonine-protein kinase PLK1 (Homo sapiens), P53350 | Plk1 PBD binding of FITC phosphopeptide, fluorescence polarization | Potency, µM, for the others: max response, negative = inhibition, most hits filed as inhibitors | actives 2.8% (n = 360,000) | AID 720504, 2013; note: potency is the fitted concentration of half-maximal effect; series mostly up to about 57 µM; % is set by controls: 0 for no effect and ±100 for the full control effect; nearly all actives have a fitted effect of over 65% in size
Target sequence (P53350 whole entry, looked up, the tested form may be a part): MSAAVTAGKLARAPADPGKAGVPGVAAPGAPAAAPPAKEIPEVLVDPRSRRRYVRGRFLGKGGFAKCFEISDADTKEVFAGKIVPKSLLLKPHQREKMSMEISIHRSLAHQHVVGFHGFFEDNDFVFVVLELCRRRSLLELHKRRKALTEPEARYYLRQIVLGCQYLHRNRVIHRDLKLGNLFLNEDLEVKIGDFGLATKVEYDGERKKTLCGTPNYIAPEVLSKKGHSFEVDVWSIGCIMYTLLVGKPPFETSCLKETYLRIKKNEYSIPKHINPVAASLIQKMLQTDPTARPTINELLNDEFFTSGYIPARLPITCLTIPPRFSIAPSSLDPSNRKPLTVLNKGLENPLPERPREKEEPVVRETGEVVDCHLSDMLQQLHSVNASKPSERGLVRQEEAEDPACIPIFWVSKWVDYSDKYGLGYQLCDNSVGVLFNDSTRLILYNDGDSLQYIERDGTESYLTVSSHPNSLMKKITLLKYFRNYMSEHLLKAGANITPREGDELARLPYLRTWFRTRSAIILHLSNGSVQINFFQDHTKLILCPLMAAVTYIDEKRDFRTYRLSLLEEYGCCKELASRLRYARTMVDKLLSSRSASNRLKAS
HP1b chromo inh: HTS for Inhibitors of HP1-beta Chromodomain Interactions with Methylated Histone Tails | Chromobox protein homolog 1 (Homo sapiens), P83916 | AlphaScreen HP1-beta / biotin-H3K9me3 peptide binding | Potency, µM (top dose mostly 114 µM), for inactives: top-dose activity change, negative = inhibition, hits mostly inhibitors | actives 0.56% (n = 390,000) | AID 540317, 2011; note: potency is the fitted concentration of half-maximal effect; nearly all actives have a fitted effect of over 70% in size
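Compound inhibition of the preformed complex between 50 nM HP1-beta and 50 nM biotinylated H3K9me3 peptide was read by AlphaScreen. Buffer was PBS pH 7.4 with 0.01% Tween-20. Incubations ran 30 min at room temperature, with 10 ug/mL donor/acceptor beads.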
An asterisk follows results filed as active; u = inconclusive; x = no result given; ! = repeats disagree; [ ] = another dose, or the depositor's remark. Shown are actives, neighbours in structure and some others; about 12% of the full set was active somewhere. Unless noted, calls come from the whole dose curve; as a rule, active = well fitted curve in the direction sought with a large enough effect; inconclusive = small, poorly fitted or top-dose-only effect, or another doubt; inactive = no such curve, though single readings can be large; an effect the other way counts as inactive or inconclusive.

SMILES	PI5P4Ka inh	BAZ2B inh	JMJD2A Tudor inh	G9a inh	PLK1 PBD block	HP1b chromo inh
CC(C)Oc1ccc(CNC(=O)Oc2ccccc2)cc1	-6	-4%	-13%	u	u	24%
C=CCN1CC[C@]23c4c5ccc(O)c4O[C@H]2C(=O)CC[C@@]3(O)[C@H]1C5	1	35%	-26%	40µM*!	-4%	20%
CCOC(=O)N1CC(C)N(/[N+]([O-])=N/Oc2ccc([N+](=O)[O-])cc2[N+](=O)[O-])CC1C (centres undefined)	x	x	89µM*	x	x	-12%
COC(=O)C1=Nc2ccccc2/C1=C\c1c(O)n(-c2ccc(OC)cc2)c(=O)[nH]c1=O	x	79µM*	u	9%[12.7 µM]	3.4µM*	10%
COc1ccc(OC)c(C(O)C2CCCCN2)c1 (centres undefined)	-5	0%	-15%	x	-5%	30%
CCOc1cc(/C=C2\C(=O)NC(=O)N(C)C2=O)cc([N+](=O)[O-])c1O	u	-11%	-2%	50µM*	7.5µM*	31%
Cc1ccc(N2CCN(CCc3ccccc3)CC2)cc1	x	50µM*	u	u	-1%	-14%
CCOC(=O)C1CCN(/C=C2/C(=O)NC(=O)N(c3ccc(OCC)cc3)C2=O)CC1	x	-3%	-17%	u	-13%	41%
COc1ccc(OC)c(NC(=O)Cn2cc(C(=O)c3ccccc3F)c3ccccc32)c1	x	-24%	-16%	-30%[59 µM]	x	17%
Nc1cc(Cl)c2nonc2c1[N+](=O)[O-]	-6	13%	-13%	32µM*	0%	42%
CCOC(=O)[C@]12Cc3cc(C)ccc3[C@H]1N(CCC(=O)OC)C(=O)c1cc(OC)ccc12	0	x	x	x	u	x
O=C1OC(c2ccc([N+](=O)[O-])cc2)=N/C1=C/N1CC2CC(C1)c1cccc(=O)n1C2 (centres undefined)	1	-23%	1%	79µM*	-19%	17%
Cn1c(O)c(C(c2ccccn2)c2c(O)n(C)c(=S)n(C)c2=O)c(=O)n(C)c1=S	6	5µM*	4µM*	4µM*	-16%	7%
C(#CCN1CCOCC1)COC/C=C/c1ccccc1	-6	1%	-15%	45µM*	-3%	2%
CC(CNC(=O)CCS(=O)(=O)c1ccc2c(c1)oc(=O)n2C)c1ccccc1 (centres undefined)	1	-15%	-7%	26%	-14%	38%
O=C(O)c1ccccc1SSc1ccccc1C(=O)O	-1	-4%	2%	28µM*	12µM*	56%
C=CCSc1nc2c(c(-c3ccsc3)c1C#N)CN(C)CC2	-13	-36%	-32%	16µM*	u	-3%
CC(=O)NC1N=C(C)N(c2ccccc2)C1=O (centres undefined)	1	-15%	45µM*	3.2µM*	27µM*	u
CCOc1cc(C2NCc3ccccc3-n3cccc32)ccc1OC (centres undefined)	6	u	u	u	-3%	-9%
COc1ccccc1N1CCN(Cc2c(F)cccc2F)CC1	x	-27%	-27%	3%[12.7 µM]	-7%	15%
O=C(Nc1ccccc1)c1c(O)[nH]c(=S)[nH]c1=O	-2	x	u	x	-10%	79%
CCN(CC)CCNC(=O)c1c(O)c2ccccc2n(Cc2ccccc2)c1=O	-4	-37%	79µM*	u	-9%	-8%
O=C1CC(N2CC=C(c3ccc(F)cc3)CC2)C(=O)N1c1ccc(F)cc1 (centres undefined)	-3	-12%	u	25µM*	-5%	31%
COc1cc(OC)c(OC)cc1CN1CCN(C(=O)COc2ccc3ccccc3c2)CC1	-11	45µM*	3.2µM*	10µM*	-10%	50µM*
O=C1N=C(N2CCCCC2)SC1=C1CCCCC1	-7	-4%	3%	25µM*	-10%	36%
SMILES	PI5P4Ka inh	BAZ2B inh	JMJD2A Tudor inh	G9a inh	PLK1 PBD block	HP1b chromo inh
Nn1c(Cc2cccc3ccccc23)n[nH]c1=S	-6	-34%	10µM*	3.5µM*	8.4µM*	u
C[N+]1(CC(O)c2ccccc2)CCCCCC1 (centres undefined)	0	79µM*	-4%	50µM*	-4%	9%
CC1C(=O)OC2C(O)C34C5OC(=O)[C@@]3(OC3OC(=O)[C@H](O)[C@]34C(C(C)(C)C)C5O)[C@]12O (some centres undefined)	x	x	x	-11%[2.33 µM]	x	x
OC[C@@H](O)[C@H]1O[C@@H]2OC(C(Cl)(Cl)Cl)O[C@H]2[C@H]1O (some centres undefined)	x	x	x	3%[12.7 µM]	x	x
O=C(COc1ccc(Cl)cc1)NC1CN2CCC1CC2 (centres undefined)	-2	-3%	3%	-11%[12.7 µM]	0%	31%
O=C(CN1C(=O)CN=C(c2ccccc2)c2ccccc21)Nc1cccc(C(F)(F)F)c1	x	x	-31%	-41%[59 µM]	x	11%
O=C(O)C(Cc1cnc[nH]1)NS(=O)(=O)c1ccc(Br)cc1 (centres undefined)	15	-7%	10µM*	40µM*	-18%	2%
C[C@]12CCC3C(CCC4=C(Cl)C(=O)CC[C@@]43C)C1CCC2O (some centres undefined)	x	x	x	7%[12.7 µM]	x	x
CC(C)=CC1C(C(=O)OCc2coc(Cc3ccccc3)c2)C1(C)C (centres undefined)	x	x	x	17%[12.7 µM]	x	x
COC(=O)C1=C(c2ccc3ccccc3c2)C[C@@H]2CC[C@H]1N2C(=O)NCc1ccc(F)cc1	-2	16%	-15%	8%[2.33 µM]	-4%	38%
Cn1cccc1/C=C1\C(=O)NC(=O)N(CCC2=CCCCC2)C1=O	-21	-9%	-18%	-6%[59 µM]	-12%	-11%
COc1ccc(C#Cc2ccc3c(c2)O[C@H](CN(C)C(C)=O)[C@H](C)CN([C@@H](C)CO)S3(=O)=O)cc1	-12	x	x	x	24µM*	x
Cn1c(C(=O)NCCOc2ccccc2Cl)cc(=O)n(C)c1=O	-3	-22%	-23%	-11%[59 µM]	-11%	53%
CCOC(=O)[C@]12Cc3cc(OC)ccc3[C@H]1N(C1CCCCC1)C(=O)c1cc(OC)ccc12	3	x	x	x	u	x
CCCCn1c(O)c(C(C)=NCCc2ccccc2)c(=O)[nH]c1=O	0	3%	2%	-20%[12.7 µM]	2%	19%
CC1CCN(CC#CCOc2ccc(Cl)cc2)CC1	-6	50µM*	35µM*	19%[0.501 µM]	-2%	u
